Screens (PubChem BioAssay)
Compounds with a hit are over-represented: about 4.7% of the library has one in this group of screens.
RecA splice inh: Mtb RecA intein splicing inhibitors, primary screen, biochemical, fluorescence, HTS; Protein RecA (Mycobacterium tuberculosis (strain ATCC 25618 / H37Rv)), P9WHJ3; cell-free RecA intein splicing; inhibition, % (test concentration not listed); 0.75% of 290,000 active; AID 2221, 2009; in the data active means inhibition above about 30%;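 further: 0% = vehicle wells and 100% = reference inhibitor control wells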
Target sequence (P9WHJ3 whole entry, looked up, canonical isoform): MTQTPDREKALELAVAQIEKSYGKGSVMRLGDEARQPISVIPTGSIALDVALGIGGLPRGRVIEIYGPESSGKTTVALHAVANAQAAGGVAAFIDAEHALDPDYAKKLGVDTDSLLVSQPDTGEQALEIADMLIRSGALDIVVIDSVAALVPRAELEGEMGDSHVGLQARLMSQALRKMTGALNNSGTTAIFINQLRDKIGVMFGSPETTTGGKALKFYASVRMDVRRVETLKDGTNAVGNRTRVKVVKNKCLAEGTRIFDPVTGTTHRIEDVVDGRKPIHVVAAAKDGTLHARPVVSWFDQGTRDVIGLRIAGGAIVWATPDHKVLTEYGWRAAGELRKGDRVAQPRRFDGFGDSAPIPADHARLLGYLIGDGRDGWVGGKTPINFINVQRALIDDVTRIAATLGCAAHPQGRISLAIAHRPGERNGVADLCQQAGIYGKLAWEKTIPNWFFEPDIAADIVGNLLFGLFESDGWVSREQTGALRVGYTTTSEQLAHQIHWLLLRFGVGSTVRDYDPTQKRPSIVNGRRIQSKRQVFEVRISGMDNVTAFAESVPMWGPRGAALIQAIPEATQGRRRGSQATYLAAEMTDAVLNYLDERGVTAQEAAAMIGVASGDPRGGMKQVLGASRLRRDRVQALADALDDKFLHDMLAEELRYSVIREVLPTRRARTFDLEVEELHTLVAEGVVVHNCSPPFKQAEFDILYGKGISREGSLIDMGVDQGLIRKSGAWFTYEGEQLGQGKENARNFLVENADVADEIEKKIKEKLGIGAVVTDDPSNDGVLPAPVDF
VHR inh abs: VHR1 phosphatase inhibitors, primary screen, biochemical, absorbance, uHTS | recombinant VHR phosphatase, pNPP absorbance | inhibition, % at 13.3 µM | 0.52% of 290,000 active | AID 1654, 2009; in the data active means inhibition above about 50%
CCHF vOTU inh: CCHFV vOTU protease inhibitors, primary screen, biochemical, Pep-AMC substrate, fluorescence; Crimean-Congo hemorrhagic fever virus L polyprotein viral ovarian tumor (vOTU) protease …; inhibition, % at 11.5 µM; 0.55% of 370,000 active; AID 651958, 2012; further: 0% = vehicle wells with enzyme and 100% = no enzyme wells
SARS 3CLpro inh: SARS-CoV 3CLpro protease inhibitors, primary screen, biochemical, quenched FRET; recombinant SARS-CoV 3CLpro, quenched FRET peptide cleavage; inhibition, % at 6 µM; 0.14% of 290,000 active; AID 1706, 2009; in the data active means inhibition above about 12%
GDH-TPI counter: GDH-TPI coupling enzyme inhibitors, primary screen, artefact control for M. tuberculosis FBA inhibitor project, biochemical, absorbance, full deck; 1.2% of 360,000 active; inhibition, % at 4.8 µM; GDH-TPI coupled enzyme counterscreen, NADH absorbance;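 further: 0% = DMSO wells and 100% = wells lacking the enzyme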
FBA Mtb inh: Mtb FBA enzyme inhibitors, primary screen, biochemical, fluorescence, strain H37Rv; AID 588726, 2011; 2.3% of 360,000 active; inhibition, % at 1 µM; purified M. tuberculosis FBA, fluorescence read-out; in the data active means inhibition above about 27%;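 further: 0% = vehicle and 100% = reference inhibitor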
* = called active by the depositor; / = not tested or not shown; + = active, no number. Unless noted, no stated cut-off is given here; in the data, active means inhibition above about 30%; inactive means the rest.

SMILES | RecA splice inh | VHR inh abs | CCHF vOTU inh | SARS 3CLpro inh | GDH-TPI counter | FBA Mtb inh
CC(C)(C)c1cc(C(F)(F)F)c(C#N)c(=O)[nH]1 | 0.9 | 11.3 | -170.3 | -0.6 | 5.0 | 119.5*
CCOC(=O)c1cc2c(=O)n3ccccc3nc2n(C(C)C)c1=NC(=O)c1ccncc1 | -197.9 | 1.1 | -229.3 | 2.0 | 8.7 | 122.5*
CCOc1ccc(S(=O)(=O)N2CCN(c3ccccn3)CC2)cc1 | 2.0 | 55.7* | -0.4 | -2.9 | 9.6 | 7.1
COC(=O)c1cc2c(c3c4ccccc4n(S(C)(=O)=O)c13)C(=O)N(Cc1ccccc1)C2 | / | / | -3.9 | / | / | /
O=C(CCCc1ccccc1)NCCS(=O)(=O)N1CCN(c2ccccc2)CC1 | / | / | -0.3 | / | 8.0 | -2.9
O=C(CSC(=S)N1CCCC1)N/N=C/c1c(O)[nH]c(=S)[nH]c1=O | / | / | 20.6 | / | 46.2* | 6.3
CCS(=O)(=O)Nc1ccc2c(c1)C(=O)N(C)[C@@H]1CC[C@H](CC(=O)N[C@@H]3CCN(Cc4ccccc4)C3)O[C@H]1CO2 | / | / | 14.0 | / | / | /
CCOC(=O)[C@@]12CCC3=C1N(CCC3)C(=O)[C@H](CC(=O)N1CCCCC1)C2 | / | / | -7.2 | / | / | /
Cc1ccc(-n2c(O)c(/C=N/NC(=O)c3ccncc3)c(=O)[nH]c2=O)cc1 | -2.8 | -4.5 | 3.0 | 2.0 | 25.2 | 0.4
Cc1c(C(=O)C(=O)NCCCn2ccnc2)c2ccccc2n1C | 7.4 | 29.8 | 0.6 | -3.7 | -8.4 | -1.0
N#CC(C#N)=C1C=CC=CN1/C(=C\c1ccco1)C(=O)c1ccccc1 | / | -19.5 | -13.6 | -0.8 | 33.8* | 2.6
CCOc1ccc(S(=O)(=O)Nc2cccc(C(=O)N3CCN(c4ccccn4)CC3)c2)cc1 | / | / | -1.9 | / | 3.1 | -0.5
O=C(CN1C(=O)C2C3C=CC(C4CC34)C2C1=O)Nc1cccc2ncccc12 (stereo unspecified) | 9.6 | 53.0* | -1.9 | 6.7 | 0.4 | -2.6
Cc1csc(NC(=O)CSc2nc3[nH]c(=O)cc(O)c3s2)n1 | / | / | -6.3 | / | 31.8* | 9.4
NS(=O)(=O)c1cc(C(=O)N=Nc2c(O)[nH]c3ccccc23)ccc1Cl | 4.6 | 31.3 | 9.6 | -5.4 | 33.8* | 1.9
Cn1c(=O)c(=O)n(C)c2cc(S(=O)(=O)CCC(=O)Nc3ccccc3C(F)(F)F)ccc21 | / | / | -8.6 | / | 9.1 | 3.0
O=C(NCc1ccccc1)[C@H]1CCCN1C(=O)[C@H]1CCCN1C(=O)c1ccc(F)cc1F | / | / | 12.7 | / | / | /
Cc1c(NC(=O)c2ccc(=O)oc2)c(=O)n(-c2ccccc2)n1C | -3.6 | -16.7 | -2.3 | 1.2 | 32.6* | -0.9
Cc1ccc(C=C2C(Cl)=C(Cl)C(Cl)=C2Cl)cc1 | 31.0* | -0.7 | / | 1.8 | / | /
Cc1cccc(N2C(=O)C(O)=C(C(=O)c3cccs3)C2c2ccc(Cl)cc2)n1 (stereo unspecified) | 1.0 | 0.9 | 1.3 | 6.3 | 0.0 | -2.7
Cc1cc(=O)[nH]c(N2CCCNCC2)n1 | -1.2 | 53.9* | / | -3.3 | 4.9 | 2.2
CC(=O)c1ccc(OCC(=O)OCC(=O)c2ccc(S(=O)(=O)N3CCCCC3)cc2)cc1 | / | / | 24.9 | / | -1.8 | -1.1
CCOC(=O)c1nn(-c2ccc(F)cc2)c2nc(-c3ccccc3)c(C#N)c(=O)n12 | 4.9 | -1.5 | -3.6 | 1.0 | 21.5 | 22.2
O=C(NNc1cccc(Cl)n1)Nc1cccc(C(F)(F)F)c1 | 0.1 | -2.9 | 6.2 | 3.2 | 3.7 | -1.6
CCCC[n+]1c2ccccc2cc2ccccc21 | -157.6 | -19.5 | -23.7 | 3.4 | -17.2 | 11.1
Cc1ccc(/C=N/Nc2ccc(C(=O)O)cc2)s1 | -4.7 | 6.7 | 4.9 | 1.6 | 47.6* | -1.7
